# Screens deposited in PubChem by National Center for Advancing Translational Sciences (NCATS).
# The list is not random: actives were taken first. Their share in the collection is about 7.9%.
# SW480 rereplic = A quantitative high throughput screen for small molecules that induce DNA re-replication in SW480 colon adenocarcinoma cells | SW480 DNA re-replication, Hoechst DNA content imaging, 48 h | Potency, µM (highest dose often 46.1 µM), without a hit: top-dose re-replication activation, usual class: activators | 340,000 tested, 1.8% active; also: % of control where 0% means no effect; nearly all actives have a fitted effect of over 55% in size
#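 Cells (250 per well) received 23 nL compound or DMSO by pin tool and were kept 48 hr at 37 C, 5% CO2. Nuclei were then stained with Hoechst for 40 min and scanned for DNA content.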
# HT1080-NT tox = qHTS for induction of synthetic lethality in tumor cells producing 2HG: qHTS for the HT-1080-NT fibrosarcoma cell line; HT-1080-NT fibrosarcoma viability, CellTiter-Glo ATP luminescence, 48 h; Potency, µM (titrated, usually from 46.1 µM), inactives show top-dose activity, negative = less viability, most hits filed as cytotoxic; 360,000 tested, 1.6% active; AID 686970, 2013;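 also: NT is the 2HG producing partner of a matched IDH1 knockdown line; 0% = DMSO-treated cells and -100% = media-only wells without cells; nearly all actives have a fitted effect of over 55% in size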
#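 Read-out is CellTiter-Glo luminescence after 10 minutes at room temperature, following 48 hours' compound treatment of HT-1080-NT cells (750 cells/well, RPMI, 5% FBS, 37 degrees C).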
# KB-V1 cytotox = qHTS assay for MDR1-selective chemotherapeutics: Primary screen using the drug-selected MDR subline cells KB-V1; KB-V1 MDR cells viability, CellTiter-Glo, 72 h; Potency, µM (highest dose often 46.1 µM), actives largely listed as cytotoxic; 400,000 tested, 3.4% active; AID 1347076, 2019; also: % is scaled to controls: 0 for no effect and ±100 for the full control effect; nearly all actives have a fitted effect of over 60% in size
#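 Potencies derive from concentration-effect curves fitted to normalized luminescence (CellTiter-Glo) of KB-V1 cells treated for 72 h at 37 degrees C in phenol-red-free DMEM containing 10% FBS.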
# HT1080 IDH1KD tx = qHTS for induction of synthetic lethality in tumor cells producing 2HG: qHTS for the HT-1080-IDH1KD cell line; HT-1080 IDH1 knockdown viability, ATP luminescence, 48 h; Potency, µM (doses to about 46.1 µM), for inactives: at the top dose activity, negative = toxicity, hits mostly cytotoxic; 360,000 tested, 2% active;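 also: 0% = DMSO wells and -100% = cell-free medium wells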
#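 Viability of IDH1-knockdown HT-1080 fibrosarcoma cells was assessed by CellTiter-Glo after 48 h at 37 °C with titrated compound; concentration-effect curves were classified by fit quality and response size.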
# KB-3-1 cytotox = qHTS assay for MDR1-selective chemotherapeutics: Primary screen using the parental adenocarcinoma cell KB-3-1 | KB-3-1 viability, CellTiter-Glo ATP luminescence, 72 h | Potency, µM (doses to about 46.1 µM), usual class: cytotoxic | 400,000 tested, 1.4% active | AID 1347075, 2019; also: % is scaled to controls: 0 for no effect and ±100 for the full control effect; nearly all actives have a fitted effect of over 60% in size
#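 Viability of parental KB-3-1 cells, measured by CellTiter-Glo luminescence, followed a 72 h incubation at 37 °C with pinned compounds in phenol-red-free DMEM containing 10% FBS.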
# MCF10A rereplic = A quantitative high throughput screen for small molecules that induce DNA re-replication in MCF 10a normal breast cells; AID 624296, 2012; MCF 10A DNA re-replication, Hoechst nuclear intensity, 48 h; Potency, µM (doses to about 46.1 µM), without a hit: at the top dose activity, positive = re-replication, hits mostly activators; 350,000 tested, 2.9% active; also: % of control where 0% means no effect; nearly all actives have a fitted effect of over 50% in size
# Numbers without * were called inactive; i = inactive; ? = inconclusive; / = no result shown; ! = not active in a repeat. Calls follow the shape of the dose curve; as a rule, active = well fitted curve in the direction sought with a large enough effect; inconclusive = small, poorly fitted or top-dose-only effect, or another doubt; inactive = no such curve, though single readings can be large; an effect the other way counts as inactive or inconclusive. Potency is read from the fitted curve at half-maximal effect.
SMILES,SW480 rereplic,HT1080-NT tox,KB-V1 cytotox,HT1080 IDH1KD tx,KB-3-1 cytotox,MCF10A rereplic
COc1cccc(O)c1CN1CCC(C(=O)Nc2ccc(-c3cccc(C)c3)cc2)CC1,?,23.1µM*,?,18.4µM*,18.4µM*,?
O=C(/C=C/c1ccccc1)NC(=S)Nc1ccc2c3c(cccc13)CC2,-2.2%,13.3%,i,20.6%,4.11µM*,?
COc1ccc(CCNC(=O)c2ccc(CN3CCC(Cc4ccccc4)CC3)cc2)cc1,-10.5%,-0.6%,9.2µM*,-2.3%,i,10.5%
Cc1cccc(-c2ccc3ncnc(NCc4cccs4)c3c2)c1,6.4%,/,i,/,13µM*,8.5%
CS(=O)(=O)c1ccc(Cl)c(NC(=O)CCN2C(=O)C3CC=CCC3C2=O)c1 (stereo not given),-30.1%,4.4%,i,-0.5%,i,3.8%
CCCOc1ccc(NC(=O)CC2C(=O)N(CC)C(=S)N2CCCN2CCN(Cc3ccccc3)CC2)cc1 (stereo not given),?,16.4µM*,?,16.4µM*,?,?
FC(F)(F)c1cc(Oc2ccccc2)nc(-c2ccccn2)n1,?,?,14.6µM*,-29.1%,?,18.2%
CC1(C)CC(=O)C(CO)=C(c2cccc3ccccc23)C1=O,-1.8%,14.0%,i,1.5%,i,1.7%
CN1C(=O)C(=O)N(CC(=O)Nc2ccccc2OC(F)F)C1=O,-8.2%,10.3%,i,1.1%,i,2.2%
COc1ccccc1N1CCN(C(=O)C(NS(=O)(=O)c2cccs2)c2ccccc2)CC1 (stereo not given),-6.0%,12.3%,4.61µM*,6.2%,i,-3.6%
CCOc1ccc2[nH]c3c(N4CCc5ccccc5C4)ncnc3c2c1,?,18.4µM*,11.6µM*,10.3µM*,?,9.2µM*
O=C(c1ccccc1[N+](=O)[O-])N(CCc1ccccc1)Cc1ccccc1,8.7%,-7.2%,i,-4.9%,i,12.9%
CCOC(=O)N1CCN(S(=O)(=O)c2ccc(F)c(C(=O)Nc3ccc(C(C)C)cc3)c2)CC1,8.3%,-11.3%,6.51µM*,-10.7%,i,18.5%
CCCCCCCCNc1ncnc2ccccc12,?,?,0.184µM*,?,0.651µM*,18.6%
C=CCn1c(SCC(=O)c2ccc(Cl)cc2)nnc1-c1ccc2c(c1)OCO2,?,0.0%,?,-12.5%,i,-4.0%
Fc1ccc(/C=N/n2c(C3CCCCC3)n[nH]c2=S)cc1,-8.1%,11.2%,i,9.6%,i,?
Cc1ccc(CN2CC34C=CC(O3)C(C(=O)NCc3ccco3)C4C2=O)cc1 (stereo not given),-4.2%,1.5%,18.4µM*,-1.6%,i,-0.1%
O=C(c1cnn(-c2cccc(F)c2)c1-n1cccc1)N1CCN(c2ccccc2F)CC1,/,/,i,/,i,/
Cc1cncc(C(=O)O)[n+]1[O-],10.1%,/,/,/,/,-7.4%
COc1cccc(CNC(=O)CN2C(=O)CSc3c2c(C)nn3-c2ccccc2)c1OC,/,/,i,/,i,/
CCOCCc1nnc(N)s1,14.6µM*,15.0%,i,17.8%,i,8.2µM*
COc1ccccc1-c1csc(C(O)(c2ccccc2)C(F)(F)F)n1 (stereo not given),/,?,i,?,i,/
Cc1cc(Nc2ccccc2)n(-c2ccccc2)n1,3.3%,-14.5%,i,-2.9%,i,-0.4%
Cc1ccc(C(=O)Nc2nc3c(s2)CCCC3)o1,-4.8%,-23.0%,11.6µM*,-19.9%,?,3.5%
CC1(C)CCCN(C(=O)N2c3ccccc3Sc3ccccc32)C1,15.2%,-23.0%,i,?,i,12.6µM*
SMILES,SW480 rereplic,HT1080-NT tox,KB-V1 cytotox,HT1080 IDH1KD tx,KB-3-1 cytotox,MCF10A rereplic
CCOC(=O)C(C)Sc1nc2c(c(-c3cccs3)c1C#N)CCC2 (stereo not given),23.7%,-12.1%,i,-13.2%,i,16.4µM*
O=[N+]([O-])c1cc([N+](=O)[O-])c(N2CCCCCC2)cc1NCCO,27.1%,-13.8%,9.2µM*,?,i,22.6%
O=C(Nc1ccc(Cl)cc1)c1nc[nH]c1C(=O)NCCCCNC(=O)c1[nH]cnc1C(=O)Nc1ccc(Cl)cc1,4.5%,7.4%,20.6µM*,8.6%,?,-11.8%
COC(=O)c1sc(S(=O)(=O)N2CCN(c3ccccc3)CC2)c(C(=O)OC)c1C,-4.8%,-2.6%,8.2µM*,-0.1%,i,12.3%
O=C(N/N=C/c1cc(Cl)ccc1O)c1cccnc1,1.3µM*,?,i,?,?,?
CCc1nnc(NC(=O)CN2CCN(Cc3ccccc3C)CC2)s1,3.9%,11.8%,i,0.5%,i,0.8%
CCOC(=O)COc1ccc(Br)cc1/C=C\c1[nH]c(=O)[nH]c(=O)c1[N+](=O)[O-],?,-2.7%,i,-10.6%,i,8.2µM*
COc1cc(NC(=O)c2cccc3c2C(=O)N(C2CCCCC2)C3)cc(OC)c1OC,8.2%,-11.8%,?,?,?,?
CCOc1ccc(NC(=O)CSc2ncc(-c3ccc(F)cc3)n2Cc2ccco2)cc1,?,-24.6%,i,-29.7%,i,?
C/C(=N/NC(=O)CN(c1ccccc1)S(=O)(=O)c1ccccc1)c1ccccc1O,16.4µM*,?,i,?,?,-1.4%
CCOc1ccccc1NC(=O)c1oc2ccccc2c1NC(=O)C1CCCO1 (stereo not given),6.8%,15.8%,20.6µM*,9.3%,i,7.9%
Fc1ccc(CSc2ncnc3scc(-c4ccccc4)c23)cc1,-0.1%,2.1%,14.6µM*,-1.8%,i,21.8%
Cc1cc(=O)n2[nH]c(-c3ccc(C(C)(C)C)cc3)cc2n1,9.1%,?,14.6µM*,?,?,?
Cn1sccc1=O,1.64µM*,?,i,?,i,6.4%
Cc1ccc2c(C)c(C)c(=O)n(C)c2c1,-2.4%,8.7%,14.6µM*,12.6%,i,2.4%
Cc1cccc(NS(=O)(=O)c2c(C)nc3sccn3c2=O)c1C,/,/,?,/,i,/
